Results reported in PubChem BioAssay (NCATS).
Records with an inconclusive call do not appear. Entries that show only a call come without a potency. The source made the active and inactive calls. Calls follow the shape of the dose curve; as a rule, active = well fitted curve in the direction sought with a large enough effect; inconclusive = small, poorly fitted or top-dose-only effect, or another doubt; inactive = no such curve, though single readings can be large; an effect the other way counts as inactive or inconclusive.

Key:
[1] = qHTS for inhibitors of adenylyl cyclases using a fission yeast platform: a pilot screen against the NCATS LOPAC library (AID 1347410)
How it was run: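 Read-out: fbp1-GFP fluorescence by laser scanning cytometry (488 nm laser), a gain of signal when AC/cAMP-PKA signalling is inhibited. Strain CHP2027 expressing AC9, GNAS and PDE4D2; compounds at up to 57 µM; 18 h, 30C.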

[2] = Validation qHTS assay for inhibitors of Activation Induced Cytidine Deaminase (AID): UDG Counterscreen signal (AID 1347427)
How it was run: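 Fluorescence at 560 nm excitation, 665 nm emission reports UDG signal after 250 mM NaOH (2x) addition and 30 min. Enzymes (AID 1 uM, UDG 2 U/mL, at 4/3x) preincubated 10 min with compound, then 4 h with 4x 250 nM DJC20/DJC23 substrate at room temperature.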

[3] = target: Single-stranded DNA cytosine deaminase (Homo sapiens) (UniProt Q9GZX7); test: Validation qHTS assay for inhibitors of Activation Induced Cytidine Deaminase (AID): AID signal (AID 1347429)
Sequence of Single-stranded DNA cytosine deaminase (Homo sapiens) (Q9GZX7 whole entry, looked up): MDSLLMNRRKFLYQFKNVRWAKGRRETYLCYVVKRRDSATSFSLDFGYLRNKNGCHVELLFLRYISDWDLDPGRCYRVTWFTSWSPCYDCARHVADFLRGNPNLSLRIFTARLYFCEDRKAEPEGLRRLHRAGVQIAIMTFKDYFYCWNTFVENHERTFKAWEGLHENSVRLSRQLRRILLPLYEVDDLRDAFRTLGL
How it was run: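 Compounds (final up to 114 uM) preincubated with AID plus UDG; 250 nM DJC20/DJC23 substrate mix (4x stock) added, 4 hr at room temperature, then NaOH, 30 min. Read 1 fluorescence at 540 nm excitation, 590 nm emission.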

[4] = qHTS to identify inhibitors of the type 1 interferon - major histocompatibility complex class I in skeletal muscle: primary screen against the NCATS Pharmaceutical Collection (AID 1347407);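 also: luminescence of HiBiT knocked into endogenous HLA-B as interferon-induced MHC class I level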; also: potency is read from the fitted curve at half-maximal effect
How it was run: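 HLA-B HiBiT myoblasts, dexamethasone-free growth medium + 4 ng/ml IFN-b; compounds pinned 1 h after seeding, […] from 46 uM; 24 h, 37 C, 5% CO2; lytic HiBiT detection, 10 min RT, luminescence.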

[5] = target: Protein phosphatase 1D (Homo sapiens) (UniProt O15297); test: RapidFire Mass Spectrometry qHTS Assay for Modulators of WT P53-Induced Phosphatase 1 (WIP1) (AID 1347424); also: series mostly up to about 63 µM
Sequence of Protein phosphatase 1D (Homo sapiens) (O15297 whole entry, looked up): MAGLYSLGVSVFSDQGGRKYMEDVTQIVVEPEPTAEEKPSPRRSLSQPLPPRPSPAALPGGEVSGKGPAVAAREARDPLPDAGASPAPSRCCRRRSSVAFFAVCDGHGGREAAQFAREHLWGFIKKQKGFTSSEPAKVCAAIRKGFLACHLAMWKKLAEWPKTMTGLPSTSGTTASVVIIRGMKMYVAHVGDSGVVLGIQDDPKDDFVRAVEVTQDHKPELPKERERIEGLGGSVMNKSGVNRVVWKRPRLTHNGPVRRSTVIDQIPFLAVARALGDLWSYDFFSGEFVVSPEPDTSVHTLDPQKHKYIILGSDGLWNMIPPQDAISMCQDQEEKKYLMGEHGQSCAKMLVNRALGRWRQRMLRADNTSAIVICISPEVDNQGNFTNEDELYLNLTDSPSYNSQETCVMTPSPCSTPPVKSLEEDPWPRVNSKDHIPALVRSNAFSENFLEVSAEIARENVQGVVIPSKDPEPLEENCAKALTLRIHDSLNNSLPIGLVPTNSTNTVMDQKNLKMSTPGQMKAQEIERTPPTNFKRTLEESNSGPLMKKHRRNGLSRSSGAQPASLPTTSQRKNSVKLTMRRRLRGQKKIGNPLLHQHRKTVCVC
How it was run: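 RapidFire MS readout of dephosphorylated VEPPL-S-QETFS product, with 1 uM isotope-labelled peptide standard. Reaction: 10 nM WIP1, 2 uM phosphopeptide substrate, 5 min, room temperature, after 1 h compound preincubation; stopped with 0.5% formic acid.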

[6] = target: Protein phosphatase 1D (Homo sapiens) (UniProt O15297); test: Rhodamine-PBP qHTS Assay for Modulators of WT P53-Induced Phosphatase 1 (WIP1) (AID 1347425)
How it was run: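 5 nM WIP1 + 10 uM Rh-PBP, 50 mM Tris pH 7.5, 30 mM MgCl2, 1 mM TCEP, 0.1 mM EGTA, BSA; cpds pinned, 1 hr RT; + 10 uM phosphopeptide; fluorescence 1-min reads x 11 min; delta = f1 - f0.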

[7] = qHTS to identify inhibitors of the type 1 interferon - major histocompatibility complex class I in skeletal muscle: primary screen against the NCATS Mechanism Interrogation Plate v5.0 (MIPE) Libary (AID 1347411); also: nearly all actives have a fitted effect of over 65% in size
How it was run: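 Luminescence from CRISPR HiBit-tagged endogenous HLA-B in human myoblasts reported MHC class I level after 24 h of IFN-beta (4 ng/ml) plus compound. Compounds ran as 11-point 1:3 series, top 46 uM final.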

COC[C@H]1OC(=O)c2coc3c2[C@@]1(C)C1=C(C3=O)C2CCC(=O)[C@@]2(C)C[C@H]1OC(C)=O (some centres not stated)
outcome [1]: inactive | outcome [2]: inactive | outcome [3]: inactive

CCOC(=O)C1(c2ccccc2)CCN(CCC(C#N)(c2ccccc2)c2ccccc2)CC1
Potency [4]: inactive | Potency [5]: inactive | outcome [6]: inactive

CC[N+]1(C)CCCC(OC(=O)C(O)(c2ccccc2)c2ccccc2)C1 (configuration not stated)
Potency [4]: inactive | Potency [5]: inactive | outcome [6]: inactive

Clc1ccc(COC(Cn2ccnc2)c2ccc(Cl)cc2Cl)cc1 (configuration not stated)
Potency [5]: inactive | outcome [6]: inactive

CNC(=O)c1ccc(N2C(=S)N(c3ccc(C#N)c(C(F)(F)F)c3)C(=O)C23CCC3)cc1F
Potency [7]: inactive

C[C@]12C/C(=C/O)C(=O)C[C@@H]1CC[C@@H]1[C@@H]2CC[C@@]2(C)[C@H]1CC[C@]2(C)O
Potency [5]: inactive | outcome [6]: inactive

Fc1ccc(C(OCCN2CCN(CCCc3ccccc3)CC2)c2ccc(F)cc2)cc1
outcome [1]: inactive | Potency [5]: inactive | outcome [6]: inactive | outcome [2]: inactive | outcome [3]: inactive

CCC(=O)C(CC(C)N(C)C)(c1ccccc1)c1ccccc1 (configuration not stated)
Potency [5]: inactive | outcome [6]: inactive

COC1(CS(=O)c2ccccc2)CCN(CCc2c[nH]c3ccc(F)cc23)CC1 (configuration not stated)
Potency [7]: inactive

CC(C)(C)NCC(O)c1cc(Cl)c(N)c(Cl)c1 (configuration not stated)
Potency [4]: inactive | Potency [5]: inactive | outcome [6]: inactive

CCN(CC)CCOC(=O)C(O)(c1ccccc1)c1ccccc1
Potency [4]: inactive | Potency [5]: inactive | outcome [6]: inactive

COc1ccc(Cc2nccc3cc(OC)c(OC)cc23)cc1OC
Potency [4]: inactive | Potency [5]: inactive | outcome [6]: inactive

CC[N+](CC)(CC)CC
Potency [4]: inactive | Potency [5]: inactive | outcome [6]: inactive

CN(C)CCN(C)CCc1ccc(Cl)c(Cl)c1
Potency [7]: inactive

CCCC1CCCCN1 (configuration not stated)
Potency [4]: inactive | Potency [5]: inactive | outcome [6]: inactive

O=c1[nH]c2ccccc2n1C1CCN(CCCC(c2ccc(F)cc2)c2ccc(F)cc2)CC1
outcome [1]: inactive | Potency [5]: inactive | outcome [6]: inactive | outcome [2]: inactive | outcome [3]: inactive

Cc1cc(SCc2sc(-c3ccc(C(F)(F)F)c(F)c3)nc2C)ccc1OCC(=O)O
Potency [7]: inactive

FC(F)(F)c1cccc(C2=CCN(CCc3ccc4ccccc4c3)CC2)c1
Potency [4]: inactive | Potency [5]: inactive | outcome [6]: inactive

CN(C)CCc1ccc(O)cc1
Potency [4]: inactive | outcome [6]: inactive

CCC(COC(=O)c1cc(OC)c(OC)c(OC)c1)(c1ccccc1)N(C)C (configuration not stated)
Potency [4]: inactive | Potency [5]: inactive | outcome [6]: inactive

CC(C)CC(N(C)C)C1(c2ccc(Cl)cc2)CCC1 (configuration not stated)
Potency [4]: inactive | Potency [5]: inactive | outcome [6]: inactive

Clc1cccc(N2CCNCC2)c1
Potency [4]: inactive | Potency [5]: inactive | outcome [6]: inactive

O=C1CC[C@@]2(O)[C@H]3Cc4ccc(O)c5c4[C@@]2(CCN3CC2CC2)[C@H]1O5
Potency [5]: inactive | outcome [6]: inactive

CCN(CC)C(=O)N[C@@H]1C=C2c3cccc4[nH]cc(c34)C[C@@H]2N(C)C1
Potency [4]: inactive | Potency [5]: inactive | outcome [6]: inactive

O=C(O)C(=O)c1cn(Cc2ccccc2)c2ccc(-c3ccc(OC(F)(F)F)cc3)cc12
Potency [7]: inactive

CCOP(=S)(OCC)Oc1cc(C)nc(C(C)C)n1
Potency [4]: inactive | Potency [5]: inactive | outcome [6]: inactive

CC(=O)Nc1cc([As](=O)(O)O)ccc1O
Potency [4]: inactive | outcome [6]: inactive

O=[N+]([O-])c1cc([As](=O)(O)O)ccc1O
Potency [4]: inactive | Potency [5]: inactive | outcome [6]: inactive

CN1C(=S)CN=C(c2ccccc2)c2cc(Cl)ccc21
Potency [4]: inactive | Potency [5]: inactive | outcome [6]: inactive

CC(C)=CC1C(C(=O)OCc2cccc(Oc3ccccc3)c2)C1(C)C (configuration not stated)
Potency [4]: inactive | Potency [5]: inactive | outcome [6]: inactive

Oc1cccc2cccnc12
Potency [4]: inactive | Potency [5]: inactive | outcome [6]: inactive

CO[C@]12CC[C@@]3(C[C@@H]1[C@](C)(O)C(C)(C)C)[C@@H]1Cc4ccc(O)c5c4[C@@]3(CCN1CC1CC1)[C@H]2O5
Potency [4]: 48.1 µM (active) | Potency [5]: inactive | outcome [6]: inactive

CCCC(C)(COC(N)=O)COC(=O)NC(C)C (configuration not stated)
Potency [4]: inactive | Potency [5]: inactive | outcome [6]: inactive | outcome [2]: inactive | outcome [3]: inactive

Cc1ccc2c(c1)C1CN(C)CCC1N2 (configuration not stated)
Potency [4]: inactive | Potency [5]: inactive | outcome [6]: inactive
